Data on 17 molecules can be found in paper PMC5540273 (PLoS ONE, 2017).

Molecules are shown by their SMILES.

Among the test systems are ERN1; FER; FES; FGFR1; FGFR2; FGFR3; FGFR4; FGR.
Conditions in all cases: concentration: 1 μM, replicates: in singlicate; n = 1
Another experiment relates to T1, ERK8.
T1 construct: gene MAPK15

A further experiment deals with T2, FAK.
T2 construct: gene PTK2
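Note: KINOMEscan kinase panel screen.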

Consider `CC(=O)c1c(C)c2cnc(Nc3ccc(N4CCNCC4)cn3)nc2n(C2CCCC2)c1=O`, for which the “%Inh” value is listed as 17% in the experiment on ERK8; 0% in the experiment with ERN1; 0% in the experiment on FAK; 4% in the experiment with FER; 0% in the experiment on FES; 2% with FGFR1. Besides, the “%Inh” value was determined as 0% in the experiment with FGFR2, 0% in the experiment with FGFR3, 0% in the experiment with FGFR4 and 20% with FGR.

Regarding `CS(=O)(=O)Cc1ccc(Nc2nccc(-c3c(-c4cccc(NC(=O)C5CCCCC5)c4)nn4ncccc34)n2)cc1` [GSK350559], the “%Inh” value with ERK8 worked out at 0%; in the experiment with ERN1, 33%; with FAK it was 0%; in the experiment on FER it was 8%; with FES it was 0%; in the experiment on FGFR1, 0%. The “%Inh” value is recorded as 41% in the experiment with FGFR2, 16% in the experiment on FGFR3, 6% in the experiment on FGFR4 and 27% with FGR.

For `CS(=O)(=O)CCNCc1nc(-c2ccc3ncnc(Nc4ccc(OCc5ccccc5)c(Cl)c4)c3c2)cs1.Cl` [GW582764], the “%Inh” value in the experiment on ERK8, with ERN1, in the experiment on FAK, with FER, in the experiment with FES and in the experiment on FGFR1 was 0% in each case. Besides, the “%Inh” value in the experiment on FGFR2 worked out at 0%; with FGFR3, 0%; in the experiment on FGFR4, 0%; in the experiment with FGR, 18%.

Consider `COc1cccc(C2=C(Nc3cc(Cl)c(O)c(Cl)c3)C(=O)NC2=O)c1` [SB-390767], for which the “%Inh” value in the experiment with ERK8 is reported as 37%; with ERN1 it was 17%; in the experiment on FAK, 0%; in the experiment with FER it was 0%; with FES, 0%; with FGFR1 it was 0%. In addition, the “%Inh” value with FGFR2 is on record as 53%; in the experiment with FGFR3, 41%; in the experiment with FGFR4, 29%; in the experiment on FGR, 22%.

As for `COc1ccc(Nc2nccc(N3CCC(NC(=O)C(C)c4ccc(Cl)cc4)C3)n2)cc1` (centres unmarked) [GSK1379735], the “%Inh” value is 44% in the experiment with ERK8; 0% in the experiment with ERN1; 0% in the experiment on FAK; 28% in the experiment on FER; 12% in the experiment on FES; 8% in the experiment on FGFR1. For the same molecule, the “%Inh” value in the experiment with FGFR2 was determined as 36%; in the experiment with FGFR3, 17%; in the experiment on FGFR4, 3%; with FGR, 10%.

In the case of `Cc1cnc(N)c(/C=C/c2cncc(C(=O)NCCc3ccc(Cl)cc3Cl)c2)c1.Cl` [GSK190937], the “%Inh” value in the experiment with ERK8 is recorded as 0%; with ERN1 it was 0%; with FAK it was 0%; in the experiment on FER it was 4%; with FES it was 0%; in the experiment with FGFR1 it was 0%. Further, the “%Inh” value in the experiment on FGFR2 was 9%; in the experiment with FGFR3, 13%; in the experiment on FGFR4, 6%; in the experiment with FGR it was 17%.

In the case of `COC(=O)C(Cc1ccccc1)NC(=O)NC1CCN(c2ccnc(Nc3ccc(F)cc3)n2)C1` (centres unmarked) [GSK1379714], the “%Inh” value was 0% with ERK8; 0% with ERN1; 0% in the experiment with FAK; 30% with FER; 0% with FES; 0% in the experiment with FGFR1. For the same molecule, the “%Inh” value in the experiment on FGFR2 came out at 51%; in the experiment on FGFR3, 26%; in the experiment on FGFR4 it was 0%; with FGR, 0%.

Consider `CCn1c(-c2ccccc2)nc2cnccc21` [SB-733416], for which the “%Inh” value with ERK8 worked out at 23%; in the experiment with ERN1 it was 0%; with FAK, 2%; with FER, 18%; in the experiment on FES, 0%; in the experiment on FGFR1, 18%. The “%Inh” value is on record as 0% in the experiment with FGFR2, 0% in the experiment on FGFR3, 23% with FGFR4 and 22% in the experiment on FGR.

Regarding `CC[C@@H]1CO[C@H](C(=O)Nc2ccccc2)CN1c1cc(-c2ccc3c(N)n[nH]c3c2)nc(NC)n1` [GSK2376236], the “%Inh” value with ERK8 is 0%; in the experiment on ERN1 it was 19%; in the experiment on FAK, 0%; in the experiment with FER, 27%; with FES, 9%; with FGFR1, 0%. Besides, the “%Inh” value in the experiment with FGFR2 turned out to be 0%; with FGFR3, 41%; in the experiment with FGFR4, 19%; in the experiment on FGR, 31%.

For the molecule `CC(=O)c1c(C)c2cnc(Nc3ccn(C)n3)nc2n(C2CCCC2)c1=O`, the “%Inh” value in the experiment on ERK8 was 17%; with ERN1, 0%; in the experiment with FAK, 0%; in the experiment on FER, 9%; with FES, 0%; in the experiment on FGFR1 it was 0%. Moreover, the “%Inh” value with FGFR2 turned out to be 0%; in the experiment with FGFR3, 0%; in the experiment with FGFR4, 11%; in the experiment with FGR, 0%.

Consider `O=c1cc(N2CCOCC2)nc2n(Cc3cccc(Cl)c3Cl)c3ccccc3n12` [GSK2299009], for which the “%Inh” value in the experiment on ERK8 is on record as 0%; in the experiment on ERN1 it was 18%; with FAK, 0%; in the experiment with FER, 49%; with FES it was 0%; with FGFR1, 31%. For the same molecule, the “%Inh” value came out at 4% in the experiment on FGFR2, 10% in the experiment with FGFR3, 21% in the experiment with FGFR4 and 17% in the experiment on FGR.

On to `CCCCc1nn2ncccc2c1-c1ccnc(NC2CC2)n1` [GW684374], for which the “%Inh” value in the experiment with ERK8, in the experiment with ERN1, in the experiment on FAK, with FER, in the experiment on FES and in the experiment with FGFR1 was 0% in each case. In addition, the “%Inh” value with FGFR2 was 0%; in the experiment on FGFR3 it was 5%; in the experiment with FGFR4, 0%; in the experiment on FGR, 7%.

For the molecule `Cc1ccc(NC(=O)Nc2ccccc2F)cc1-c1ccc(C(=O)Nc2ccncc2)cc1` [GSK1398477], the “%Inh” value in the experiment with ERK8 is on record as 0%; in the experiment on ERN1 it was 13%; in the experiment with FAK, 0%; with FER, 16%; in the experiment with FES it was 11%; in the experiment with FGFR1 it was 19%. Also, the “%Inh” value in the experiment with FGFR2 is on record as 14%; with FGFR3 it was 23%; with FGFR4 it was 21%; in the experiment on FGR, 26%.

With `c1ccc(-c2ccnc3[nH]ccc23)cc1` [SB-693578], the “%Inh” value with ERK8 amounted to 0%; in the experiment with ERN1, 11%; in the experiment on FAK, 0%; with FER, 0%; with FES it was 0%; in the experiment on FGFR1, 0%. Moreover, the “%Inh” value in the experiment with FGFR2 was 0%; with FGFR3, 7%; in the experiment with FGFR4, 13%; in the experiment with FGR, 2%.

With `CCn1c(-c2c(N)noc2C)nc2cnccc21` [SB-737856], the “%Inh” value in the experiment on ERK8 is listed as 41%; in the experiment with ERN1 it was 15%; with FAK, 0%; in the experiment with FER it was 3%; in the experiment with FES, 42%; with FGFR1 it was 0%. The “%Inh” value in the experiment on FGFR2 was determined as 28%; with FGFR3, 37%; with FGFR4, 11%; in the experiment with FGR, 61%.

Regarding `O=C(Nc1n[nH]c2cc(-c3ccsc3)ccc12)C1CC1` [SB-732932], the “%Inh” value in the experiment with ERK8 is given as 92.4%; in the experiment on ERN1, 8%; with FAK, 6%; in the experiment on FER it was 0%; in the experiment on FES, 0%; in the experiment on FGFR1, 1%. Further, the “%Inh” value with FGFR2 was found to be 0%; in the experiment on FGFR3, 3%; in the experiment on FGFR4 it was 0%; in the experiment on FGR, 13%.

`COc1nccc(-c2c(-c3ccc(F)cc3)ncn2CCCN2CCOCC2)n1` [SB-282852]: the “%Inh” value was 4% in the experiment on ERK8; 16% in the experiment on ERN1; 0% with FAK; 0% in the experiment on FER; 0% in the experiment on FES; 46% in the experiment on FGFR1. In addition, the “%Inh” value with FGFR2 is given as 0%; in the experiment with FGFR3 it was 0%; with FGFR4 it was 0%; with FGR it was 1%.
